# Reference: PubChem BioAssay (NCATS)
# Several values for one entry are separate records, joined by “and”; a condition that tells them apart may be missing. Equal entries are not always repeated. Inconclusive results are not listed. Where a call stands in place of a potency, no number is given. Activity calls are given as the source filed them. Calls come from the whole dose curve.
# Key:
# [1] = Cytotoxicity counterscreen for inhibitors of SARS-CoV-2 cell entry (AID 1645845); details: cell viability (SARS-CoV-2 entry assay cells); series mostly up to 57.1 µM; note: nearly all actives have a fitted effect of over 50% in size
# Outline: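 HEK293-ACE2 cells (Expi293F stably expressing human ACE2) seeded overnight, then compound for 1 h plus 48 h at 37C. Viability as ATP content by luminescence; normalized to wells with cells and media-only wells.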
# [2] = Primary qHTS to identify inhibitors of SARS-CoV-2 cell entry (AID 1645846); details: SARS-CoV-2 pseudovirus cell entry assay, luminescence; activity change, negative = inhibition: at 57.1 µM (top of the series) unless noted; series mostly up to 57.1 µM; note: nearly all actives have a fitted effect of over 45% in size; note: potency is the fitted concentration of half-maximal effect
# Outline: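 Luminescence readout (Bright-Glo luciferase) 48 h after pseudoparticle addition. HEK293-ACE2 cells, 1500/well; compound pre-incubation 1 h; Normalized to spike PP and bald PP.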
SMILES,Potency [1],Potency [2],"activity change, negative = inhibition [2]"
COc1ccc(NS(=O)(=O)c2ccc(N)cc2)nn1,inactive,inactive,
OC[C@H]1O[C@@H](n2cnc3c2NC=NC[C@H]3O)C[C@@H]1O,inactive,,-15% and -28%
O=C(O)COc1nn(Cc2ccccc2)c2ccccc12,inactive,inactive,
CCCCCCCCCCCCCCCCCCO,inactive,,0.247%
COc1ccc(-c2ccc3cc(C(=O)O)ccc3c2)cc1C12CC3CC(CC(C3)C1)C2,inactive,,-13.5% and -15.7%
CCCOC(=O)c1ccccc1,inactive,inactive,
NC(N)=NS(=O)(=O)c1ccc(N)cc1,inactive,inactive,
CN1C(C(=O)Nc2ccccn2)=C(O)c2sccc2S1(=O)=O,inactive,inactive,
COc1cc(C)c(Cc2cnc(N)nc2N)cc1OC,inactive,inactive,
C[C@@H]1O[C@@H]1P(=O)(O)O,inactive,,1.53% [at 27.1 µM]
CO[C@@]1(NC(=O)Cc2cccs2)C(=O)N2C(C(=O)O)=C(COC(N)=O)CS[C@@H]21,inactive,inactive,
CCCCCCCCCCCCCCCC(=O)OCCC1CCN(CCCN2c3ccccc3Sc3ccc(S(=O)(=O)N(C)C)cc32)CC1,inactive,,-4.81%
CC[N+](CC)(CC)CCOc1cccc(OCC[N+](CC)(CC)CC)c1OCC[N+](CC)(CC)CC,inactive,inactive,
CN(C)C(=O)COC(=O)Cc1ccc(OC(=O)c2ccc(N=C(N)N)cc2)cc1,inactive,,-4.53% and -0.733%
CCn1cc(C(=O)O)c(=O)c2cnc(N3CCNCC3)nc21,inactive,,0.978%
CC(=O)OCC(COC(C)=O)OC(C)=O,inactive,,0.643%
CC(C)(C)NC[C@H](O)COc1cccc2c1CCCC2=O,inactive,,-5.98%
CCCCCCCC(=O)OCC(COC(=O)CCCCCCC)OC(=O)CCCCCCC,inactive,inactive,
CC(=O)Nc1c(I)c(NC(C)=O)c(I)c(C(=O)O)c1I,inactive,,-1.67%
NCCCC[C@H](N[C@@H](CCc1ccccc1)C(=O)O)C(=O)N1CCC[C@H]1C(=O)O,inactive,,-27.7%
Cc1noc(NS(=O)(=O)c2ccc(N)cc2)c1C,inactive,,-11.7%
COc1cc(C)c(/C=C/C(C)=C/C=C/C(C)=C/C(=O)O)c(C)c1C,inactive,,-1.85%
COc1cc(C)nc(-n2nc(C)cc2OC)n1,inactive,inactive,
Cc1ccc(C(=O)c2ccc(CC(=O)O)n2C)cc1,inactive,inactive,

SMILES,Potency [1],Potency [2],"activity change, negative = inhibition [2]"
CCCCC(=O)OCC(=O)[C@H]1[C@H](C)C[C@H]2[C@@H]3C[C@H](F)C4=CC(=O)C=C[C@]4(C)[C@@]3(F)[C@@H](O)C[C@@]21C,inactive,inactive,
CCCCOC(=O)c1ccc(N)cc1,inactive,inactive,
NS(=O)(=O)c1cc(C(=O)NN2C[C@H]3[C@H]4CCC(C4)[C@H]3C2)ccc1Cl,inactive,,-24.3%
COc1c2occc2cc2ccc(=O)oc12,inactive,inactive,
Cc1c(F)c(N2CCNC(C)C2)cc2c1c(=O)c(C(=O)O)cn2C1CC1 (stereo unspecified),inactive,,-25.6%
Oc1cccc(O)c1,inactive,inactive,
CC(=O)Nc1ccc(OC(=O)c2ccccc2OC(C)=O)cc1,inactive,,-2.29%
CC1(C)O[C@H]2CC(=O)OC[C@]23[C@H]2CC[C@@]4(C)[C@H](c5ccoc5)OC(=O)[C@H]5O[C@]54[C@]2(C)C(=O)C[C@@H]13,inactive,,-13.1%
CN(C)CCOc1ccc(/C(=C(/CCCl)c2ccccc2)c2ccccc2)cc1,inactive,15.8 µM (active) and 20 µM (active),
COC(=O)/C=C\C(=O)OC,inactive,,-18.2%
CCC(Cc1c(I)cc(I)c(N)c1I)C(=O)O (stereo unspecified),inactive,inactive,
C1COC(NC(C2CC2)C2CC2)=N1,inactive,,1.02%
CC(=O)OC(C)OC(=O)C(C)c1ccc(-c2ccccc2)c(F)c1 (stereo unspecified),inactive,,-21.2%
O=C(O)CCCC[C@@H]1SC[C@@H]2NC(=O)N[C@@H]21,inactive,inactive,
CN1CCN(C(c2ccccc2)c2ccc(Cl)cc2)CC1 (stereo unspecified),inactive,10 µM (active),
O=C(/C=C/c1ccccc1)OCc1ccccc1,inactive,,-14.8%
C[C@]12C=CC(=O)C=C1[C@@H](F)C[C@@H]1[C@@H]2[C@@H](O)C[C@@]2(C)[C@H]1CC[C@]2(O)C(=O)CO,inactive,inactive,
CCCC(=O)OCOC(=O)C1=C(C)NC(C)=C(C(=O)OC)C1c1cccc(Cl)c1Cl (stereo unspecified),inactive,inactive,
NCC(=O)CCC(=O)O,inactive,,-19.8%
CCN(CC)CCNC(=O)c1ccc(N)cc1,inactive,inactive,
CC(C)C[C@H](CN)CC(=O)O,inactive,inactive,
O=C(O)/C=C\C(=O)O,inactive,inactive,
NS(=O)(=O)c1ccc(Cl)c(S(N)(=O)=O)c1,inactive,inactive,
CC(C)(Oc1ccc(Cl)cc1)C(=O)OCCCOC(=O)C(C)(C)Oc1ccc(Cl)cc1,inactive,,-28.5%

SMILES,Potency [1],Potency [2],"activity change, negative = inhibition [2]"
CCc1oc2ccccc2c1C(=O)c1cc(I)c(O)c(I)c1,inactive,,-21.9%
O=C(c1ccccc1)C(O)c1ccccc1 (stereo unspecified),inactive,inactive,
COc1cccc(OC)c1C(=O)N[C@@H]1C(=O)N2[C@@H]1SC(C)(C)[C@@H]2C(=O)O,inactive,,-19.9%
O=C(CCBr)N1CCN(C(=O)CCBr)CC1,inactive,inactive,
C/C(=C(\CCO)SS/C(CCO)=C(\C)N(C=O)Cc1cnc(C)nc1N)N(C=O)Cc1cnc(C)nc1N,inactive,,-31.6%
CC(=O)NC[C@H]1CN(c2ccc(N3CCOCC3)c(F)c2)C(=O)O1,inactive,,-4.07%
CCC[C@@H]1C[C@@H](C(=O)N[C@@H]([C@H]2O[C@H](SC)[C@H](O)[C@@H](O)[C@H]2O)[C@H](C)Cl)N(C)C1,inactive,,-7.46%
Nc1nc(-c2ccccc2)c(Br)c(=O)[nH]1,inactive,inactive,
CN(C)CCN(Cc1ccsc1)c1ccccn1,inactive,,-8.15%
Oc1ccccc1,inactive,inactive,
CCCC(=O)O[C@]1(C(=O)CO)CC[C@H]2[C@@H]3CCC4=CC(=O)CC[C@]4(C)[C@H]3[C@@H](O)C[C@@]21C,inactive,,-10%
OCCOCCN1CCN(C2=Nc3ccccc3Sc3ccccc32)CC1,inactive,,-1.17%
N[C@@H](Cc1cc(I)c(Oc2ccc(O)c(I)c2)c(I)c1)C(=O)O,inactive,inactive,
CCCCC(CC)CN1CN(CC(CC)CCCC)CC(C)(N)C1 (stereo unspecified),inactive,inactive,
O=C1c2c(O)cccc2Cc2cccc(O)c21,inactive,inactive,
COc1cnc(NS(=O)(=O)c2ccc(N)cc2)nc1,inactive,inactive,
CCOC(=O)Oc1ccc(CCNC(=O)[C@H](CCSC)NC(C)=O)cc1OC(=O)OCC,inactive,inactive,
Cc1ccc(C(C)C)cc2c(C)ccc1-2,inactive,inactive,
O=C(CO)[C@@H](O)[C@H](O)[C@@H](O)CO,inactive,,-14.3%
Cc1c(C(C)C)c(=O)n(-c2ccccc2)n1C,inactive,,-4.29%
CC(=O)OCC(=O)[C@@]1(O)[C@H](C)C[C@H]2[C@@H]3CCC4=CC(=O)C=C[C@]4(C)[C@@]3(F)[C@@H](O)C[C@@]21C,inactive,inactive,
CCN(CC)CCNC(=O)c1cc(S(C)(=O)=O)ccc1OC,inactive,inactive,
CC(C)[C@H](N)C(=O)OCCOCn1cnc2c(=O)[nH]c(N)nc21,inactive,,-28.1%
O=C(O)CCCCC(=O)O,inactive,inactive,

SMILES,Potency [1],Potency [2],"activity change, negative = inhibition [2]"
COC(=O)N/N=C/c1c[n+]([O-])c2ccccc2[n+]1[O-],inactive,inactive,
COc1ccnc(CS(=O)c2nc3ccc(OC(F)F)cc3[nH]2)c1OC (stereo unspecified),inactive,inactive,
O=c1cc(O)c(Cl)c[nH]1,inactive,inactive,
Cc1ccnc(NS(=O)(=O)c2ccc(N)cc2)n1,inactive,inactive,
CC(C)(C)NCC(O)c1cc(O)cc(O)c1 (stereo unspecified),inactive,inactive,
CC(C)NCC(O)c1ccc(NS(C)(=O)=O)cc1 (stereo unspecified),inactive,,-13.1% and -25%
C=CCN1CCc2nc(N)sc2CC1,inactive,inactive,
CC(CCc1ccc(O)cc1)NCCc1ccc(O)c(O)c1 (stereo unspecified),inactive,,-37.3%
Cc1ccc(C(=O)C(=O)O)cc1C,inactive,,-19.4%
Cc1cc2c(cc1S(N)(=O)=O)S(=O)(=O)CCC2,inactive,inactive,
CN1C[C@@H]2C[C@H]1CN2c1cc2c(cc1F)c(=O)c(C(=O)O)cn2C1CC1,inactive,,-27.1% [at 27.1 µM]
CCCCCC[C@@H](CCC)C(=O)O,inactive,inactive,
CCCCCCCCCCCCCCCCCC(=O)OCC(O)CO (stereo unspecified),inactive,inactive,
CCOC(=O)O[C@]1(C(=O)OCCl)CC[C@H]2[C@@H]3CCC4=CC(=O)C=C[C@]4(C)[C@H]3[C@@H](O)C[C@@]21C,inactive,inactive,
Cc1c(N(C)CS(=O)(=O)O)c(=O)n(-c2ccccc2)n1C,inactive,,1.77%
OCCc1ccccc1,inactive,inactive,
C[C@@H]1[C@H](O)[C@@H](C)/C=C/C=C\C=C\C=C\C=C\C=C\C=C\[C@H](O[C@@H]2O[C@H](C)[C@@H](O)[C@H](N)[C@@H]2O)C[C@@H]2O[C@](O)(C[C@@H](O)C[C@@H](O)[C@H](O)CC[C@@H](O)C[C@@H](O)CC(=O)O[C@H]1C)C[C@H](O)[C@H]2C(=O)O (stereo in doubt),inactive,inactive,
CN[C@@H]1[C@@H](O)[C@@H](O[C@@H]2[C@H](O)[C@H](O[C@H]3OC(CN)=CC[C@H]3N)[C@@H](N)C[C@H]2N)OCC1(C)O (stereo partly specified),inactive,inactive,
CO[C@@]1(NC(=O)C(C(=O)O)c2ccc(O)cc2)C(=O)N2C(C(=O)O)=C(CSc3nnnn3C)CO[C@@H]21 (stereo partly specified),inactive,,-1.77%
CC1COc2c(N3CCN(C)CC3)c(F)cc3c(=O)c(C(=O)O)cn1c23 (stereo unspecified),inactive,,-0.258%
CC(=O)Oc1cccc(O)c1,inactive,,-13.8%
